In PubChem BioAssay:

Tests used:
[1] = target: Tumor necrosis factor receptor superfamily member 10B (Homo sapiens) (UniProt O14763); assay: viability loss of caspase-8 NB7 cells with TRAIL – with/without TRAIL, luminescence panel, confirmation (AID 651596); settings: NB7 neuroblastoma + caspase-8, TRAIL sensitization, NB7 Caspase-8, with TRAIL, mean of runs, at 10 µM, stronger effect = higher value
[2] = as above; settings: NB7 neuroblastoma + caspase-8, without TRAIL, NB7 Caspase-8, without TRAIL, mean of runs, at 10 µM

Tumor necrosis factor receptor superfamily member 10B (Homo sapiens), sequence (O14763 whole entry, looked up): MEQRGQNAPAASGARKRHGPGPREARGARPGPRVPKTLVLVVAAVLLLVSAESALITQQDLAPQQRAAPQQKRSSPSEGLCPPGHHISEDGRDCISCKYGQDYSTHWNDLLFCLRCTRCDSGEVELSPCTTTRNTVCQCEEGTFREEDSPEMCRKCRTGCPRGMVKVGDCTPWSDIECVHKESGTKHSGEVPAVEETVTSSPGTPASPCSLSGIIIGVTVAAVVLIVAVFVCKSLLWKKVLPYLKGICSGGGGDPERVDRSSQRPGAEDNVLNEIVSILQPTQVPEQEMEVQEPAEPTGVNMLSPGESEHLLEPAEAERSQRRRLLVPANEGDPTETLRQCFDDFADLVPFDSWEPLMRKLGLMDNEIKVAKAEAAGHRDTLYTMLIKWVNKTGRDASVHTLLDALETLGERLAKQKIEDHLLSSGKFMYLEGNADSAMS

Structure (SMILES)	activity [1]	activity [2]
C/C(=N\NC(=O)c1cc(O)ccc1O)c1cccc(NC(=O)c2ccc(Cl)cc2)c1	40.8%	24.6%
CCc1ccc(OCc2nc(-c3ccccn3)no2)c(Br)c1	50%	46.4%
c1ccc(CSc2ccc(-c3ccco3)nn2)cc1	57.6%	45.9%
Cc1cccc(/C(N)=N/OC(=O)c2ccc(Cl)cc2Cl)c1	97.3%	91.8%
O=C(Nc1nc2c(F)cc(F)cc2s1)c1ccccn1	61.9%	64.5%
O=C(CCl)N1c2ccccc2SCC1c1ccccc1 (stereo unspecified)	99.4%	98.9%
CC(C)c1ccc(/C=N/NC(=O)c2ccccn2)cc1	86.9%	76.6%
O=C(N/N=C/c1cccc([N+](=O)[O-])c1)c1ccc2c(c1)OCCO2	73.3%	61.3%
O=C(Nc1cnn(C23CC4CC(CC(C4)C2)C3)c1)c1cnn2c(C(F)(F)F)cc(-c3ccco3)nc12	76.4%	70.3%
COc1ccccc1NC(=O)Nc1ccc2c(c1)nnn2C	20.6%	7.6%
O=C(CSc1nnc(NC(=O)c2ccc(F)cc2)s1)NCc1ccco1	64.4%	62.4%
CCOC(=O)N1CCN(C(=O)CSCC(=O)Nc2nc(-c3ccc(-c4ccccc4)cc3)cs2)CC1	66.9%	68%
Cn1cc([N+](=O)[O-])c(C(=O)Nc2nc(-c3ccc(Cl)cc3)cs2)n1	97.3%	98.7%
Cc1ccc2oc(/N=C(\N)NC(=O)C3CC3)nc2c1	56.4%	71%
CCOc1ccccc1NC(=O)c1nc(S(=O)(=O)Cc2cccc(C)c2)ncc1Cl	84.6%	97.2%
Cc1ccc(Nc2nc(CSc3nnnn3C)cs2)cc1	23.2%	8.93%
Cc1cccc(-c2noc(-c3csc([C@@H]4C[C@H](O)[C@@H](CO)O4)n3)n2)c1	36.7%	29.3%
COc1ccccc1NC(=O)CSc1ccc(-c2ccc(-n3ccnc3)cc2)nn1	47%	38.6%
COc1ccc(C2C(C(=O)N3CCC(C)CC3)c3ccccc3C(=O)N2C)cc1 (stereo unspecified)	67.2%	68.5%
COc1ccc(C(=O)Nc2ccc3[nH]ncc3c2)cc1	78.3%	77.1%
CCC(C)N(CC(=O)Nc1cccc(C)c1C)C(=O)CCl (stereo unspecified)	99.5%	99.3%
Cc1ccc(-c2cc(C(=O)N3CCOCC3)no2)cc1	69.7%	65.2%

Structure (SMILES)	activity [1]	activity [2]
Nc1c(N(CCC2=CCCCC2)C(=O)COc2ccc(F)cc2)c(=O)[nH]c(=O)n1Cc1ccccc1	27.3%	23%
CCOC(=O)NC(=O)CSc1nc(C)cc(C)c1C#N	71%	61.4%
Cc1ccc(C(=O)Nc2ccc(Cl)cc2C)c(Cl)c1	56.7%	39.9%
Cc1ccc(C2=NS(=O)(=O)N(C)C(C(=O)NCc3cccs3)=C2)cc1	5.95%	0.8%
CCOC(=O)C1CCN(C(=O)C2c3ccccc3C(=O)N(C)C2c2ccc(OC)cc2)CC1 (stereo unspecified)	66.1%	60.9%
C/C(=N\NC(=O)c1ccc(O)cc1)c1cccc(NC(=O)c2ccccc2C)c1	59.9%	61.3%
Cc1ccc(C(=O)Nc2ncc3c(Cl)cccc3n2)cc1	91.5%	89%
N#Cc1nc(Nc2cccc(Cl)c2)c2ncn(C3CCCC3)c2n1	76.7%	57.3%
Nc1c(N(C(=O)Nc2ccc(Cl)c(Cl)c2)C2CCCC2)c(=O)[nH]c(=O)n1Cc1ccccc1	46.5%	46%
Clc1ccc(CSc2nc3ccncc3[nH]2)cc1	96.8%	96.1%
COn1c(SCc2ccc(C)cc2C)nc2ccccc2c1=O	69.7%	35.5%
C/C(=N\Nc1nc(C)cc(-c2ccccc2)n1)c1cccc(N)c1	41.5%	32.7%
O=C(/C=C/Nc1ccccc1C(F)(F)F)c1ccco1	97.2%	99.3%
CCCCCCCCCCCCCCC[C@@H](O)[C@@H](N)CO	84.5%	79.7%
CCOC(=O)c1c(CSC(=N)N)n(-c2ccc(C)cc2)c2cc(Br)c(OC(C)=O)cc12	90.7%	81.3%
CCOc1ccc2nc(NC(=O)c3cccc(N4C(=O)CCC4=O)c3)sc2c1	65.7%	81.5%
O=C(N/N=C/C(Cl)=C/c1ccccc1)c1ccccn1	61.2%	42.8%
Cc1cccnc1Nc1nc(-c2ccccn2)cs1	38.4%	63.1%
COc1ccc(CC(=O)Nc2cccc(-c3nnc(-c4ccccc4)o3)c2)cc1OC	78.9%	59.8%
Cc1ccccc1C(=O)Nc1nnc(SCC(=O)NC2CC2)s1	48.7%	45.2%
O=C1c2cc(F)ccc2-n2c1nc1ccccc1c2=O	32.5%	25.7%
